Structures are written as SMILES. Unmarked numbers belong to inactive results. How the calls were made is not given here.

This assay deals with Pantothenate synthetase (Mycobacterium tuberculosis (strain ATCC 25618 / H37Rv)) (UniProt P9WIL5). Nature of the assay: Recombinant Mtb pantothenate synthetase (PanC) inhibitors, coupled enzyme, confirmatory (AID 375).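 Further: 0% = full reaction with vehicle and 100% = no enzyme background.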 As to conditions: coupled enzyme assay; at 10 µM, hits give high values.
Chain of Pantothenate synthetase (Mycobacterium tuberculosis (strain ATCC 25618 / H37Rv)) (P9WIL5 whole entry, looked up): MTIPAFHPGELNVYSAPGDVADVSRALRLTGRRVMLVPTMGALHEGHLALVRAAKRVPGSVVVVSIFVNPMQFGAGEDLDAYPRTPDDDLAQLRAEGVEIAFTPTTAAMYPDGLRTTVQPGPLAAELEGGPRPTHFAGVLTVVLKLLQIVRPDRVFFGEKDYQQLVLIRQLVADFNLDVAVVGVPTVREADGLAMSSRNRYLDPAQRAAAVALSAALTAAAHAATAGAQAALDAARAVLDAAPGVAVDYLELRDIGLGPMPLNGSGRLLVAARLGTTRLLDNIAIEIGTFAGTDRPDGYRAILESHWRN
What is called inhibition is the share of the control response that was lost under treatment. Consider `CCC1CCCCN1C(=O)CSc1nnc(-c2ccco2)o1` (configuration not stated), for which the inhibition was 1%.

As to `Cc1nn(-c2ccc(F)cc2)c2nc(N)c(C#N)c(-c3cccs3)c12`, the inhibition was 6%. With `CCOc1cc(S(=O)(=O)Nc2ccccn2)ccc1F` the figure was 0%. Consider `CCOc1ccc(CCNc2nc3c(c(=O)n(C)c(=O)n3C)n2CC)cc1OCC`, for which the inhibition was 0%.

Turning to `Cc1ccc(OCC(=O)N2CCN(C(=O)CCC3CCCC3)CC2)cc1`, the inhibition was 0%.

Regarding `Cc1ccc(NC(=O)c2ccco2)c(NC(=O)c2cccs2)c1`, the inhibition was 0%. With `COc1ccc(C(=O)NCc2nnc(SC)n2C2CCCCC2)cc1` the figure was 2%. With `COc1ccc2c(c1)n([O-])c1c([n+]2=O)CCC1` the figure was 0%; with `c1ccc(CCn2nnnc2C(c2cccs2)N2CCOCC2)cc1` (configuration not stated), 1%; with `O=C(Nc1ccncc1)c1cccc(F)c1`, 6%. As to `COC(=O)c1cc(-c2c(C)nn(-c3ccccc3)c2C)n[nH]1`, the inhibition is 0%. Turning to `Cc1oc(C(=O)O)cc1CSCc1cc(C(=O)O)c(C)o1`, the inhibition was 2%. With `Fc1ccc(-c2csc3nnc(SCc4cccnc4)n23)cc1` the figure was 0%. The value for `CCOC(=O)CSc1nc2sc(C)c(C)c2c(=O)[nH]1` was 0%; that for `C=CCc1c(C)nc(SC)nc1Nc1ccc(C(=O)O)cc1` was 6%. The value for `CCOC(=O)c1[nH]c(C)c(C(=O)N(C)C)c1C` was 0%; that for `CCSc1nnc(NC(=O)c2ccc(C)o2)s1` was 9%; that for `Cc1ccccc1CSc1nnc(C)c(=O)[nH]1` was 0%. Consider `COc1ccc2cc(C(=O)NCc3ccco3)c(=Nc3ccc(C(=O)O)cc3)oc2c1`, for which the inhibition is 0%.

In the case of `Cc1ccc(/C=N/n2nnnc2N)o1`, the inhibition was 0%. With `C/C=C(/C(=C/C)c1ccc(O)cc1)c1ccc(O)cc1` the figure was 0%; with `Cc1cccc(C)c1NC(=O)COC(=O)c1nonc1N`, 0%.

The record behind these values is PubChem BioAssay.
